# Screens deposited in PubChem by National Center for Advancing Translational Sciences (NCATS).
# Only some compounds are listed: those with a hit (about 11% of all), similar ones and a draw of the others.
# Sfp PPTase inh: Sfp phosphopantetheinyl transferase inhibition; Q9F4F7; Biochemical Sfp PPTase activity, qHTS; Potency, µM, for inactives: largest response in the series, negative = inhibition, usual class: inhibitors; 3.5% of 310,000 active; AID 1490;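 further: the enzyme is Sfp with the accession as filed and its product quenches rhodamine fluorescence; potency means the concentration at half of the fitted maximal effect; 0% = enzyme reaction without inhibitor and -100% = no enzyme wells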
#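 With Hepes-Na pH 7.6 buffer containing 10 mM MgCl2, Sfp (15 nM) modified BHQ-2-YbbR (12.5 uM) using rhodamine-CoA (5 uM). Two reads 30 minutes apart at 525/598 nm yielded each well's rate.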
# Tau FP inhib: blocks human tau fibril formation measured by polarization; P10636; K18 P301L tau heparin fibrillization, Alexa594 FP, 6 h; Potency, µM (top dose mostly 57.7 µM), inactives show top-dose activity, negative = inhibition, actives largely listed as inhibitors; 0.39% of 280,000 active; further: potency means the concentration at half of the fitted maximal effect; nearly all actives have a fitted effect of over 55% in size
# Target sequence (P10636 561-689 P618L limits assumed): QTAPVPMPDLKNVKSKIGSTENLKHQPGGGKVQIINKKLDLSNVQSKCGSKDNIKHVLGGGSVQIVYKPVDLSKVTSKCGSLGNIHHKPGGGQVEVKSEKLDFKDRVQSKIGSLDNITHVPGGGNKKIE
#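 Human tau K18 […] P301L fragment, 15 uM unlabeled plus 0.24 uM Alexa 594-labeled tau (final), with compound and 20 uM heparin in 100 mM sodium acetate pH 7; 6 hr at 37 C, then Alexa 594 FP read.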
# Tau fluor cs: counter-screen for tau fibril formation inhibitors; tau K18 P301L Alexa594 fluorescence, heparin fibrillization; Potency, µM (series often up to 57.7 µM), inactives show at the top dose activity change, negative = decrease; 0.93% of 280,000 active; AID 1463; further: potency means the concentration at half of the fitted maximal effect; nearly all actives have a fitted effect of over 55% in size
#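 Human K18 P301L tau (15 uM unlabeled plus 0.24 uM Alexa 594-labeled, final) in 100 mM sodium acetate pH 7 was mixed with compound and 20 uM heparin and incubated 6 hr at 37 C.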
# Tau fibril ThT: blocks human tau fibril formation measured by thioflavin T. Potency, µM (doses to about 57.4 µM), inactives show at the top dose activity, negative = inhibition, actives largely listed as inhibitors. recombinant tau K18 P301L (four-repeat tau fragment), heparin-induced fibrillization, ThT fluorescence. 2.1% of 270,000 active; further: potency means the concentration at half of the fitted maximal effect; nearly all actives have a fitted effect of over 55% in size
#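 In this qHTS, human K18 P301L tau is incubated with compound and heparin for 6 hr at 37 C, and Thioflavin T fluorescence then reports fibril load.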
# Coupling enz: coupling enzyme interference in Giardia aldolase counter-screen; coupling enzyme system counterscreen, AmpLite Red fluorescence; activity change, negative = inhibition, % at 58.2 µM, hits read low; 0.67% of 290,000 active; in the data active means activity change below about -30%
#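 First, compound is pin-transferred into glyceraldehyde-3-phosphate coupling-enzyme reagent at 57.5 uM final and held 10 min at RT. Next, substrate, coupling system and AmpLite Red are added. After 20 min RT, fluorescence (525/598 nm) is read.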
# G9a block: inhibitors of human histone lysine methyltransferase G9a | Q96KQ7 | AID 504332 | Potency, µM (highest dose often 102 µM), without a hit: at the highest dose activity, negative = inhibition, most hits filed as inhibitors | 8.8% of 350,000 active | G9a H3K9 monomethylation, AlphaScreen, 2 h; further: potency means the concentration at half of the fitted maximal effect; nearly all actives have a fitted effect of over 75% in size
# Target sequence (Q96KQ7 913-1193 limits assumed): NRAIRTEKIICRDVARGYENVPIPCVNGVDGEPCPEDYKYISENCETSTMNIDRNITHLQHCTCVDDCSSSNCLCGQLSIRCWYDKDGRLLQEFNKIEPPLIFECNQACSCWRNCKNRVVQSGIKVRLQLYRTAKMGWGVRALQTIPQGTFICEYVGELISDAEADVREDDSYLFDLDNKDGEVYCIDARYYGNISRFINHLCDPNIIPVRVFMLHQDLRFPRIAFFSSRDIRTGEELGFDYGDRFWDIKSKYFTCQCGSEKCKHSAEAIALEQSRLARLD
#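 AlphaScreen read-out: biotin-H3K9 peptide (500 nM) methylation by 20 nM enzyme with 20 uM SAM, 2 h at room temperature after 15 min compound preincubation; anti-monomethyl H3K9 antibody plus donor/acceptor beads, 10 min dark.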
# An asterisk follows results filed as active; ? = inconclusive; / = no result given; [ ] = another dose, or the depositor's remark. Unless noted, the call rests on the fitted dose curve; in most records, active means well fitted curve in the direction sought with a large enough effect; inconclusive means small, poorly fitted or top-dose-only effect, or another doubt; inactive means no such curve, though single readings can be large; an effect the other way counts as inactive or inconclusive. Unless noted, on the % scale 0 is the no-effect control and ±100 the full control effect.
SMILES,Sfp PPTase inh,Tau FP inhib,Tau fluor cs,Tau fibril ThT,Coupling enz,G9a block
Cc1cc(=O)c(C(=O)O)cn1Nc1ccc(F)cc1,-8%,2%,2%,-2%,1,?
Cc1ccc2oc(=O)c3cc(C(=O)N4CCN(c5ccccc5F)CC4)sc3c2c1,/,5%,-23%,?,/,5%[59 µM]
Cc1cc(N2CCCC2)nc2ccc(NC(=S)NC(C)C)cc12,-7%,15%,-12%,-22%,-13,?
O=C(Nc1ccccc1)Nc1ccc(Br)c(Cl)c1,28%,14µM*,?,?,0,21%[59 µM]
CC(=O)c1sc(NC(=O)COc2ccc(C)c(C)c2)nc1C,12%,7%,3%,-10%,5,4%[59 µM]
Cc1ccc(NC2CCCN(C(=O)c3ccoc3C)C2)cc1C (centres undefined),2%,/,/,/,/,?
O=C(CCCCCN1CCN(c2ccccc2-c2ccccc2)CC1)NC1CCCc2ccccc21 (centres undefined),/,/,/,/,/,13µM*
Cc1cccc(S(=O)(=O)C(C#N)c2nc3ccccc3nc2N2CC(C)OC(C)C2)c1 (centres undefined),13%,1%,-20%,-17%,3,8.9µM*
CN1C2CCC1/C(=C\c1ccccc1)C(=O)/C2=C\c1ccccc1,14%,?,-25%,16µM*,3,-24%
CCC(=O)NNc1nc2c(C)cccc2s1,50µM*,-1%,-3%,-4%,-2,?
C/C(=N\Nc1nccnc1Cl)c1ccc(F)cc1,22µM*,8%,-5%,2%,-2,-5%[0.501 µM]
Cc1nc2nc(SCC(=O)Nc3cccc(Cl)c3)nn2c(C)c1Cc1ccccc1,/,-9%,?,-7%,/,6%[59 µM]
CCCCOCC(O)CN1CCN(C(C)=O)CC1 (centres undefined),?,7%,-3%,-8%,4,11µM*
COc1cccc(C(=O)NC(=S)Nc2ccccc2N2CCCC2)c1,25µM*,5%,?,?,-1,3%[12.7 µM]
COc1ccc(-n2nnnc2CNC(=O)C(=O)c2c[nH]c3ccccc23)cc1,/,/,/,/,/,-41%
Cc1cc(=O)oc2cc(OCC(=O)N3CCOCC3)ccc12,32µM*,-15%,-11%,?,-1,7.1µM*
CCc1cccc(C)c1NC(=O)Cn1nnc(-c2nc(-c3ccccc3F)no2)c1N,/,-4%,6%,7%,/,?
CCOc1cccc(/C=N/NC(=S)Nc2ccccc2[N+](=O)[O-])c1O,26%,?,?,?,-2,3%
O=S(=O)(NC1CCSc2ccccc21)c1ccccc1 (centres undefined),14%,/,/,/,1,22%
COc1ccc(Br)c(C(=O)Nc2cc3c(cc2N2CCCC2)n(C)c(=O)c(=O)n3C)c1,/,-2%,0%,?,/,?
CCN1CCCC1CNC(=O)Cn1nc(C)n2nc(-c3ccccc3)cc2c1=O (centres undefined),0%,/,/,/,/,/
CN1c2ccsc2C(O)=C(C(=S)Nc2ccc(F)c(Cl)c2)S1(=O)=O,50µM*,?,?,20µM*,5,18µM*
O=C(Oc1ccc(Br)cc1C(=S)N1CCCCC1)c1cc([N+](=O)[O-])cc([N+](=O)[O-])c1,-2%,-1%,22µM*[quencher],?,-11,?
COc1ccc(N2CCN(C(CNC(=O)c3ccc(C)cc3)c3ccc4c(c3)OCO4)CC2)cc1 (centres undefined),/,10%,?,?,/,8.9µM*
CC(=O)c1ccc(NC2=NS(=O)(=O)c3ccccc32)cc1,/,-13%,0%,-1%,/,-12%[59 µM]
SMILES,Sfp PPTase inh,Tau FP inhib,Tau fluor cs,Tau fibril ThT,Coupling enz,G9a block
CCOC(=O)c1c(NC(=O)COc2ccc(CC)cc2)sc2c1CCCC2,/,-1%,-6%,-14%,/,-3%[59 µM]
CN(NS(C)(=O)=O)c1ncc(C(F)(F)F)cc1Cl,79µM*,2%,1%,-2%,4,2%
COc1ccc(N2CCN(C(c3cccc(OC)c3OC)c3nnnn3C3CCCC3)CC2)cc1 (centres undefined),-7%,3%,?,?,-7,13µM*
c1ccc(C2=Nc3ccccc3SC2c2nc3ccccc3[nH]2)cc1 (centres undefined),40µM*,-6%,?,?,-4,13µM*
CC1CCCCN1C(=O)CSc1c2c(nc3cc(Cl)ccc13)CCCC2 (centres undefined),/,13%,3%,?,/,-1%[59 µM]
O=C(NC1CCN(C(=O)Nc2ccc(F)cc2)CC1)c1ccccc1F,7%,/,/,/,2,10%
COc1cc(OC)cc(C(=O)NNC(=O)C(=O)Nc2cc(OC)c(Cl)cc2OC)c1,23%,/,/,/,14,-1%
COc1ccc(NC(=S)Nc2ncccc2C)cc1OC,40µM*,1%,-21%,?,0,22µM*
COc1ccccc1NCc1nnc(-c2ccccc2)o1,-2%,/,/,/,4,/
Cc1cccc2sc(NC(=O)CSCc3ccccc3)nc12,4%,?,?,-13%,2,23%[12.7 µM]
Cc1nn(CC(=O)NCc2cccc(Br)c2)c(=O)c2c1sc1ccccc12,/,?,-19%,-1%,/,?
Cc1ccn2cc(CC(=O)O)nc2c1,56µM*,1%,-1%,-4%,-3,20µM*
O=C(NCc1ccco1)c1ccc(Cn2c(SCc3ccccc3)nc3cccnc32)cc1,/,0%,-25%,-16%,/,?
Cc1ccccc1NCc1ccccc1O,?,?,?,-14%,-33*,40µM*
CCNC(=S)Nc1ccc(N(c2ccccc2)C(C)C)cc1,?,2%,?,?,2,?
S=c1nc(-c2ccc(Br)cc2)[nH]c2ccccc12,-1%,-6%,-10%,?,2,/
CC1=Nn2c(nnc2-c2ccccc2Cl)SC1,-15%,2%,3%,-2%,-2,22µM*
O=[N+]([O-])c1cc(C(F)(F)F)ccc1NC1CCN(Cc2ccccc2)C1 (centres undefined),12%,/,/,/,/,79%
